In PubChem BioAssay:

assay: MRP1 drug-resistance reversers in H69AR cells – cell-based, doxorubicin co-treatment, pilot screen (AID 601); settings: H69AR cells + 2 uM doxorubicin, CellTiter-Glo, 72 h; measured here: viability with 2 uM doxorubicin; at 10 µM; stronger effect = lower value

Point of comparison: `COc1ccc(-c2cc(C(=O)NCc3ccc(Cl)cc3)no2)cc1OC`, viability 99.5%. Against it:
- N#Cc1ccccc1NC(=O)CSc1nnc(-c2ccccc2)n1-c1ccccc1 — lower, 93.8%
- Cc1ccc(-n2cnnn2)c2cccnc12 — lower, 93.5%
- Cc1ccc(-c2[nH]nc3c2C(c2ccc(OC(=O)N4CCOCC4)cc2)C(C#N)=C(N)O3)cc1 (configuration not stated) — lower, 96%
- CC(C)=CC(=O)N1CCCc2ccccc21 — lower, 93.2%
- CCOC(=O)c1cc2n(n1)C(C(F)(F)C(F)(F)F)CC(C)N2 (configuration not stated) — lower, 93%
- c1ccc(-c2ccccc2OCCn2cncn2)cc1 — lower, 83.9%
- CC(C)Cn1c(N)c(C(=O)COC(=O)c2ccc3c(c2)OCCO3)c(=O)n(C)c1=O — lower, 98.6%
- COc1ccc(Cn2c(CCCO)nc3ccccc32)cc1OC — lower, 88%
- CN(C)C(=O)N1CCCC(C(=O)NCc2ccccc2)C1 (configuration not stated) — higher, 107%
- O=C(CN1C(=O)c2cccc3cccc1c23)N1CCN(c2ccccc2)CC1 — lower, 89.5%
- CC(C)(C)OC(=O)NCCc1nnc(SCC(=O)c2ccc(Cl)cc2)o1 — lower, 92.4%
- CCOC(=O)N1CCN(c2c(N3CCN(c4ccccc4OC)CC3)c(=O)c2=O)CC1 — lower, 75.5%
- Cn1c(=O)c2ncn(CC(=O)NCCOc3ccc(C(C)(C)C)cc3)c2n(C)c1=O — lower, 93.8%
- CCOC(=O)c1ccc(NC(=O)CCNc2c(N3CCCC3)c(=O)c2=O)cc1 — lower, 98%
- CCOC(=O)CSc1nnc(CCc2nc3ccccc3[nH]2)n1C — higher, 101%
- CCOc1ccc(-c2nnn(CCC(=O)O)n2)cc1OC — lower, 89.8%
- CCCCNC(=O)CN(C1CCCCC1)S(C)(=O)=O — lower, 92.4%
- CCOCCCNC(=O)C1CCC(=O)N1CCc1ccccc1 (configuration not stated) — higher, 111%
- OC(COc1ccc2ccccc2c1)CN1CCOCC1 (configuration not stated) — lower, 83.8%
- COc1ccccc1CN1C(=O)CCC1(C)C(=O)NC1CCCCCC1 (configuration not stated) — lower, 95.2%

same assay, conditions: H69AR cells, CellTiter-Glo, 72 h; compound alone cytotoxicity; at 10 µM

Point of comparison: `Cc1ccc(-n2cnnn2)c2cccnc12`, viability 101%. Against it:
- CC1/C(=N/O)C(CN(C)C)C2CC1C2(C)C (configuration not stated) — higher, 108%
- O=C(Nc1cccc(F)c1)c1ccc2c(c1)OCO2 — lower, 97.1%
- COc1ccccc1N=Cc1nc(-c2ccccc2)oc1OC(C)=O — lower, 63.1%
- CC(=O)Nc1ccc(S(=O)(=O)NCc2cn3c(C)csc3n2)cc1 — higher, 102%
- O=C(c1ccccc1Br)N1CCN(c2ccccc2)CC1 — higher, 102%
- COc1cccc(OC)c1C(=O)Nc1ccc(CN2CCCCC2)cc1 — lower, 89.4%
- O=C(Cn1nnc(-c2ccccc2)n1)Nc1ccccc1N1CCOCC1 — lower, 93.3%
- CCCCSc1cc(C)nc2ncnn12 — lower, 99.7%
- COCCn1c(C)cc(C(=O)COC(=O)CCN2C(=O)c3ccccc3C2=O)c1C — lower, 96.6%
- Cc1cc(=O)n(CC(C)C)c(O)c1C#N — higher, 104%
- Cc1nc2cc(Cl)ccc2n1CCO — lower, 92%
- CCCN1CCN(C(=O)Cn2c(=O)oc3cc(S(=O)(=O)NCc4ccccc4)ccc32)CC1 — lower, 95.3%
- COc1ccc2cc(C#N)c(SCC(=O)N3CCCC3)nc2c1 — lower, 70.2%
- CCn1c(=O)cc(OCC(=O)NC2CCCCC2)c2ccccc21 — lower, 87%
- CC(C(=O)Nc1ccccc1-c1ccccc1)N1CCN(C(=O)c2ccco2)CC1 (configuration not stated) — lower, 74.1%
- Cc1c(C(=O)NCc2cccnc2)sc2ncn(CC(=O)N3CCCCC3C)c(=O)c12 (configuration not stated) — lower, 97%
- O=C(c1cn(-c2ccccc2)nc1-c1cccs1)N1CCN(c2ccccn2)CC1 — lower, 45.1%
- CCOc1ccc2[nH]c(=O)c(C(c3nnnn3Cc3ccco3)N3CCC(C)CC3)cc2c1 (configuration not stated) — lower, 85.7%
- c1ccc(-c2nnc(-c3ccco3)n2-c2ccccc2)cc1 — lower, 88.1%
- N#Cc1ccccc1NC(=O)CSc1nnc(-c2ccccc2)n1-c1ccccc1 — lower, 30.3%
- Cc1ccc(-c2[nH]nc3c2C(c2ccc(OC(=O)N4CCOCC4)cc2)C(C#N)=C(N)O3)cc1 (configuration not stated) — lower, 85.5%
- CC(C)=CC(=O)N1CCCc2ccccc21 — lower, 98.4%
- CCOC(=O)c1cc2n(n1)C(C(F)(F)C(F)(F)F)CC(C)N2 (configuration not stated) — lower, 97.3%
- c1ccc(-c2ccccc2OCCn2cncn2)cc1 — lower, 99.8%
- CC(C)Cn1c(N)c(C(=O)COC(=O)c2ccc3c(c2)OCCO3)c(=O)n(C)c1=O — lower, 91.8%
- COc1ccc(Cn2c(CCCO)nc3ccccc32)cc1OC — higher, 102%
- CN(C)C(=O)N1CCCC(C(=O)NCc2ccccc2)C1 (configuration not stated) — lower, 87.8%
- O=C(CN1C(=O)c2cccc3cccc1c23)N1CCN(c2ccccc2)CC1 — higher, 113%
- CC(C)(C)OC(=O)NCCc1nnc(SCC(=O)c2ccc(Cl)cc2)o1 — higher, 105%
- CCOC(=O)N1CCN(c2c(N3CCN(c4ccccc4OC)CC3)c(=O)c2=O)CC1 — lower, 84.2%
